# In PubChem BioAssay AID1159580 (chemical genetic matrix, 2015):
# Where “and” joins values, the source holds several entries; their conditions need not be identical. Equal values may be shown once. Out of some 5,500 compounds screened, about 2,000 (36%) were called active. Inconclusive results (about 18%) are left out. The list shows a part of the results. A number with no mark means an inactive call. Rule as the data show it: active = normalized growth mostly below about 0.91 (no sharp cut-off); inconclusive = no clear call, values can overlap the other calls; inactive = mostly above about 0.92.
# Experiment: chemical genetic growth profiling, strain panel (AID 1159580);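 also: tested at 20 µM; growth read once vehicle control cultures reached saturation at 30 °C; 1 = growth at the plate median or of vehicle wells; lower values mean less growth of the strain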
# Settings: S. cerevisiae deletion strains, growth OD
structure (smiles),measurement,setting,value
CC(=O)[C@@]1(O)CCC2C3CCC4=CC(=O)CC[C@]4(C)C3CC[C@@]21C (stereo partly drawn),normalized growth,"locus YAL021C, strain ccr4, active compounds read low",0.99
same,normalized growth,"locus YAL026C, strain drs2, active compounds read low",0.992
same,normalized growth,"locus YAL030W, strain snc1, active compounds read low",0.998
same,normalized growth,"locus YBL061C, strain skt5, active compounds read low",0.991
same,normalized growth,"locus YBR009C, strain hhf1, active compounds read low",0.995
same,normalized growth,"locus YBR021W, strain FUR4, active compounds read low",1.01
same,normalized growth,"locus YBR023C, strain chs3, active compounds read low",0.995
same,normalized growth,"locus YBR171W, strain sec66, active compounds read low",0.985
same,normalized growth,"locus YBR229C, strain ROT2, active compounds read low",0.993
same,normalized growth,"locus YBR231C, strain swc5, active compounds read low",0.999
same,normalized growth,"locus YBR279W, strain paf1, active compounds read low",0.986
same,normalized growth,"locus YCL011C, strain gbp2, active compounds read low",0.997
same,normalized growth,"locus YCL016C, strain dcc1, active compounds read low",0.992
same,normalized growth,"locus YCL029C, strain bik1, active compounds read low",1.01
same,normalized growth,"locus YCL061C, strain MRC1, active compounds read low",0.987
same,normalized growth,"locus YCL069W, strain vba3, active compounds read low",0.996
same,normalized growth,"locus YCR088W, strain abp1, active compounds read low",0.988
same,normalized growth,"locus YDL005C, strain med2, active compounds read low",0.975
same,normalized growth,"locus YDL035C, strain GPR1, active compounds read low",1.01
same,normalized growth,"locus YDL040C, strain nat1, active compounds read low",0.993
same,normalized growth,"locus YDL074C, strain BRE1, active compounds read low",1.04
same,normalized growth,"locus YDL101C, strain DUN1, active compounds read low",0.996
same,normalized growth,"locus YDL134C, strain PPH21, active compounds read low",0.99
same,normalized growth,"locus YDL185W, strain tfp1, active compounds read low",1.01
same,normalized growth,"locus YDL192W, strain arf1, active compounds read low",0.992
same,normalized growth,"locus YDR001C, strain nth1, active compounds read low",0.989
same,normalized growth,"locus YDR069C, strain doa4, active compounds read low",0.996
same,normalized growth,"locus YDR101C, strain arx1, active compounds read low",1.04
same,normalized growth,"locus YDR137W, strain rgp1, active compounds read low",0.815 (active)
same,normalized growth,"locus YDR159W, strain sac3, active compounds read low",0.931
same,normalized growth,"locus YDR162C, strain NBP2, active compounds read low",0.977
same,normalized growth,"locus YDR195W, strain ref2",0.995
same,normalized growth,"locus YDR297W, strain sur2, active compounds read low",0.994
same,normalized growth,"locus YDR318W, strain mcm21, active compounds read low",0.99
same,normalized growth,"locus YDR334W, strain swr1, active compounds read low",0.992
same,normalized growth,"locus YDR335W, strain msn5, active compounds read low",1.01
same,normalized growth,"locus YDR388W, active compounds read low",1.01
same,normalized growth,"locus YDR392W, strain spt3, active compounds read low",0.891
same,normalized growth,"locus YDR502C, strain sam2, active compounds read low",1.01
same,normalized growth,"locus YEL003W, strain gim4, active compounds read low",0.999
same,normalized growth,"locus YEL037C, strain rad23, active compounds read low",0.993
same,normalized growth,"locus YEL061C, strain CIN8 (second series), active compounds read low",0.993
same,normalized growth,"locus YEL061C, strain CIN8, active compounds read low",0.995
same,normalized growth,"locus YER015W, strain faa2, active compounds read low",0.998
same,normalized growth,"locus YER016W, strain bim1, active compounds read low",0.99
same,normalized growth,"locus YER110C, active compounds read low",1.01
same,normalized growth,"locus YER111C, strain swi4, active compounds read low",0.987
same,normalized growth,"locus YER155C, strain BEM2 (second series), active compounds read low",0.995
same,normalized growth,"locus YER155C, strain BEM2, active compounds read low",1
same,normalized growth,"locus YER167W, strain BCK2, active compounds read low",0.994
same,normalized growth,"locus YFR010W, strain ubp6, active compounds read low",1.01
same,normalized growth,"locus YGL078C, strain dbp3, active compounds read low",1.04
same,normalized growth,"locus YGL086W, strain mad1, active compounds read low",1.03
same,normalized growth,"locus YGL167C, strain pmr1, active compounds read low",0.983
same,normalized growth,"locus YGL173C, strain kem1, active compounds read low",0.99
same,normalized growth,"locus YGL227W, strain vid30, active compounds read low",0.994
same,normalized growth,"locus YGL240W, strain doc1, active compounds read low",0.989
same,normalized growth,"locus YGL248W, strain PDE1, active compounds read low",0.985
same,normalized growth,"locus YGL253W, strain hxk2, active compounds read low",0.997
same,normalized growth,"locus YGR078C, strain PAC10, active compounds read low",0.991
same,normalized growth,"locus YGR135W, strain pre9, active compounds read low",0.966
same,normalized growth,"locus YGR252W, strain gcn5, active compounds read low",1.04
same,normalized growth,"locus YHR013C, strain ard1, active compounds read low",0.989
same,normalized growth,"locus YHR027C, strain rpn1, active compounds read low",0.992
same,normalized growth,"locus YHR030C, strain SLT2, active compounds read low",1 and 0.968
same,normalized growth,"locus YHR079C, strain IRE1 (second series), active compounds read low",1.01
same,normalized growth,"locus YHR079C, strain IRE1, active compounds read low",0.983
same,normalized growth,"locus YHR094C, strain hxt1, active compounds read low",0.999
same,normalized growth,"locus YHR129C, strain ARP1, active compounds read low",0.993
same,normalized growth,"locus YHR142W, strain chs7, active compounds read low",0.993
same,normalized growth,"locus YHR200W, strain rpn10, active compounds read low",1.02
same,normalized growth,"locus YIL066C, strain RNR3, active compounds read low",0.994
same,normalized growth,"locus YIL073C, strain SPO22, active compounds read low",1.03
same,normalized growth,"locus YIL125W, strain kgd1, active compounds read low",1.03
same,normalized growth,"locus YIR030C, strain dcg1, active compounds read low",1.01
same,normalized growth,"locus YJL092W, strain hpr5, active compounds read low",0.991
same,normalized growth,"locus YJL095W, strain BCK1 (second series), active compounds read low",0.992
same,normalized growth,"locus YJL095W, strain BCK1, active compounds read low",0.96 and 0.984
same,normalized growth,"locus YJL115W, strain asf1, active compounds read low",0.987
same,normalized growth,"locus YJL129C, strain trk1, active compounds read low",0.955
same,normalized growth,"locus YJL134W, strain LCB3, active compounds read low",0.998
same,normalized growth,"locus YJL154C, strain vps35, active compounds read low",0.987
same,normalized growth,"locus YJL164C, strain tpk1, active compounds read low",0.985
same,normalized growth,"locus YJL166W, strain qcr8, active compounds read low",0.998
same,normalized growth,"locus YJL168C, strain set2, active compounds read low",1
same,normalized growth,"locus YJL187C, strain SWE1 (second series), active compounds read low",0.994
same,normalized growth,"locus YJL187C, strain SWE1, active compounds read low",0.997
same,normalized growth,"locus YJR043C, strain POL32, active compounds read low",1.05
